Data reported in PubChem BioAssay (Tox21).
Inconclusive results are not listed. Activity calls are given as the source filed them. The call rests on the fitted dose curve.

What follows are compounds tested against Peroxisome proliferator-activated receptor delta (Homo sapiens) (UniProt Q03181) (assay: qHTS assay to identify small molecule agonists of the peroxisome proliferator-activated receptor delta (PPARd) signaling pathway (AID 743212)). Details: HEK293H PPARd-UAS-bla, beta-lactamase FRET ratio, 17 h; series mostly up to 62.6 µM; activation: at the top concentration.
Description: U.S. Tox21 Program National Center for Advancing Translational Sciences [NCATS] NIH Chemical Genomics Center [NCGC] U.S. Environmental Protection Agency [EPA] National Institutes of Environmental Health Sciences [NIEHS] National Toxicology Program [NTP] U.S. Food and Drug Administration [FDA] Tox21 Assay Overview: The peroxisome proliferator-activated receptors (PPARs) are lipid-activated transcription factors of the nuclear receptor superfamily with three distinct subtypes namely PPAR alpha, PPAR delta (PPARd) and PPAR gamma. All these subtypes heterodimerizes with Retinoid X receptor (RXR) and have different physiological functions. […] To identify the compounds that activate PPAR-delta signaling, GeneBLAzer PPAR delta UAS-bla HEK293H cell line (Invitrogen, Carlsbad, CA, USA) containing a beta-lactamase reporter gene under the control of an Upstream Activator Sequence (UAS) was used to screen the Tox21 compound library.
Tox21 Assay Protocol Summary: PPARd-bla cells were dispensed at 3000 cells/6uL/well in 1536-well black wall/clear bottom plates using a Multidrop Combi (Thermo Fisher Scientific, Waltham, MA) dispenser. After the assay plates were incubated at 37 C and 5% CO2 for 5 h, 23 nL of compounds dissolved in DMSO, positive controls or DMSO only was transferred to the assay plate by a Pintool station (Kalypsys, San Diego, CA). The assay plates were incubated at 37C for 17 h. After 1 uL of LiveBLAzerTM B/G FRET substrate was added using a Bioraptr Flying Reagent Dispenser (FRD) workstation (Beckman Coulter, Indianapolis, IN, USA), the plates were incubated at room temperature for 2 h, and fluorescence intensity was measured by an Envision plate reader (PerkinElmer, Shelton, CT).
On the % scale 0 is the no-effect control and ±100 the full control effect.

Peroxisome proliferator-activated receptor delta (Homo sapiens), sequence (Q03181 whole entry, looked up): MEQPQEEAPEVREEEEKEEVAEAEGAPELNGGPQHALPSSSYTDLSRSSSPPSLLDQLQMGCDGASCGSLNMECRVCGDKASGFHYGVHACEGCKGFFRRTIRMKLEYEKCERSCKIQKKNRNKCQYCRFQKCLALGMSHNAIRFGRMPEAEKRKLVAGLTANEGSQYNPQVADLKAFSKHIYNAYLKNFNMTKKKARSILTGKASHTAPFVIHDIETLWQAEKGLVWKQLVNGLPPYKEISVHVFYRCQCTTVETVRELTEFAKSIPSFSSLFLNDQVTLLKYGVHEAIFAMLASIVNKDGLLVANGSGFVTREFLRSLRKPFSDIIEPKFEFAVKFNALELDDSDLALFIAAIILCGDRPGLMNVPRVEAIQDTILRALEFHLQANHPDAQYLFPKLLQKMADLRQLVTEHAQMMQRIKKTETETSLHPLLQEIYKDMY

Compound | activation
O=c1oc2ccccc2c(O)c1C1CCCc2ccccc21 (stereo not given) | 2.58% (inactive)
CCCCOC(=O)c1ccccc1N | -1.03% [at 81.1 µM] (inactive)
C[N+](=O)[O-] | -1.41% (inactive)
CCC/C(=N\OCC)C1=C(O)CC(CC(C)SCC)CC1=O (stereo not given) | -4.34% [at 81.1 µM] (inactive)
CC(C)CC#N | -0.846% [at 81.1 µM] (inactive)
CNC(=O)Oc1ccccc1C1OCCO1 | 2.93% (inactive)
C[C@H]1CCC[C@H](O)CCCCCc2cc(O)cc(O)c2C(=O)O1 | -2.14% [at 81.1 µM] (inactive)
COc1cc(C[C@@H](C)N)c(OC)cc1C | -0.505% [at 81.1 µM] (inactive)
COc1ncc(F)c2nc(S(=O)(=O)Nc3c(F)cccc3F)nn12 | 6.9% (inactive)
Cc1cc(C)c(C(=O)P(=O)(C(=O)c2c(C)cc(C)cc2C)c2ccccc2)c(C)c1 | 0.229% (inactive)
COP(N)(=S)Oc1ccccc1C(=O)OC(C)C (stereo not given) | -2.98% (inactive)
O=[N+]([O-])c1ccc(CBr)cc1 | -2.78% [at 81.1 µM] (inactive)
CCOP(=S)(OCC)Oc1cc(-c2ccccc2)on1 | -1.95% (inactive)
O=NN1CCCCC1 | 0% (inactive)
CC(C)(C)OC(=O)c1ncn2c1[C@@H]1CCCN1C(=O)c1c(Br)cccc1-2 | -5.57% (inactive)
ClC(Cl)Br | -3.4% [at 81.1 µM] (inactive)
CN1C(=S)CN=C(c2ccccc2)c2cc(Cl)ccc21 | 9.76% (inactive)
CC1CCC(=O)O1 (stereo not given) | -0.0801% (inactive)
CCN(CC)CCOC(=O)C(C)(c1ccccc1)c1ccccc1 | 3.1% (inactive)
CCCSP(=S)(OCC)Oc1ccc(Cl)cc1Cl (stereo not given) | -4.66% (inactive)

Compound | activation
O=C1OC(c2ccc(O)c(S(=O)(=O)O)c2)(c2ccc(O)c(S(=O)(=O)O)c2)c2c(Br)c(Br)c(Br)c(Br)c21 | -4.26% (inactive)
CCOC(=O)N(C)C(=O)CSP(=S)(OCC)OCC | 6.76% (inactive)
CCN(Cc1ccc(Cl)nc1)/C(=C/[N+](=O)[O-])NC | 1.33% (inactive)
COP(=S)(OC)Oc1ccc(S(N)(=O)=O)cc1 | 1.73% (inactive)
BrCCCCCCBr | -2.94% (inactive)
Cc1nc(N)nc(N)n1 | -0.28% [at 81.1 µM] (inactive)
CC(N)=S | 2.65% (inactive)
Nc1cc2c3c(c1)C(c1ccccc1)=N[C@@H](NC(=O)c1cccnc1)C(=O)N3CC2 | 4.58% (inactive)
C[C@]1(O)CC[C@H]2[C@@H]3CCC4=CC(=O)CC[C@]4(C)[C@@]3(F)[C@@H](O)C[C@@]21C | -5.5% [at 81.1 µM] (inactive)
CN1CCC(O)(c2ccc(F)cc2)C(C(=O)c2ccc(F)cc2)C1 (stereo not given) | -0.129% (inactive)
C[C@@H]1CN(C2CCC(C#N)(c3ccc(F)cc3)CC2)CC[C@]1(C(=O)O)c1ccccc1 (stereo not given in full) | -4.84% (inactive)
O=C(Nc1ccccc1)c1ccccc1I | -4.36% (inactive)
c1cc[c]([Hg][c]2ccccc2)cc1 | -0.955% (inactive)
N#Cc1c(Cl)cccc1Cl | -0.412% (inactive)
CCOP(=O)(N=C1SCCS1)OCC | 4.12% (inactive)
Fc1cc(Br)ccc1CBr | 1.23% (inactive)
CC(=O)CCc1ccc2c(c1)OCO2 | 2.76% (inactive)
CC1(C)CON(Cc2ccccc2Cl)C1=O | -1.04% (inactive)
C=C(C)CN(CC)c1c([N+](=O)[O-])cc(C(F)(F)F)cc1[N+](=O)[O-] | -2.61% (inactive)
CN(C)CCc1ccc(O)cc1 | 0.351% (inactive)
